Molecules are shown by their SMILES.

For the assay, the system named is Human papillomavirus type 1a E7 protein (residues 1-88). The experiment in a line: HPV1a E7 small-molecule binders, primary screen, biochemical, small-molecule microarray, residues 1-88, 635 nm (AID 1129). The following applies: small-molecule microarray binding, fluorescence 635 nm; higher = more signal.
Compound `O=C(O)C1=CC[C@H]2C(=O)N(c3ccccc3)C(=O)[C@@H]12` yielded a composite z-score of 1.2.
In the case of `CCc1cccc(NC(=O)O[C@H]2[C@H](OC(=O)Nc3ccccc3-c3ccccc3)[C@H](OC(=O)Nc3ccccc3-c3ccccc3)[C@@H](OC)O[C@@H]2CO)c1` it was 1.21; in that of `C=C(COC)/C(=C/C[C@@H](OC(C)=O)c1cccc(OCCO)c1)c1cnc2ccccc2c1`, 0.75.
Take `Cc1ccc(S[C@]2(C(=O)NCc3ccccc3)CC(=O)N(Cc3ccccc3C(F)(F)F)[C@@H]2c2ccc(CO)cc2I)cc1`: the composite z-score is -0.645.
To `COCCOC(=O)N1C(=O)[C@@]2(c3cc(C#CC4(O)CCCCCC4)ccc31)[C@H](C(N)=O)[C@H]1C(=O)O[C@H](c3ccccc3)[C@H](c3ccccc3)N1[C@@H]2c1ccc(OCCO)cc1` belongs 1.21; to `COc1c(C)cc(-c2cc3c(c(CCc4ccccc4)n2)[Si](C(C)C)(C(C)C)O[C@H]3c2ccccc2)cc1C`, -0.425; to `COC(=O)[C@@]1(Cc2ccc(F)cc2)[C@H]2c3cc(C(=O)N(C)C)n(Cc4cccc5ccccc45)c3C[C@H]2CN1C(=O)c1ccccc1`, 1.11.
In the case of `CC(C)C[C@@H]1NC(=O)[C@@H]2C[C@H](C(=O)NCCCCCNC(=O)CS)[C@H](c3ccc(O)cc3)N2C1=O` it was -0.0315.
`C=C[C@@H](CO)NS(=O)(=O)c1ccc(Br)cc1` gave a composite z-score of -0.371.
To `COC(=O)[C@@]1(Cc2ccc(F)cc2)[C@H]2c3cc(C(=O)N(C)C)n(CCF)c3C[C@H]2CN1C(=O)c1ccccc1` belongs 0.911.
In turn, `COC(=O)[C@@]1(Cc2ccccc2)[C@H]2c3cc(C(=O)N(C)C)n(Cc4nc5ccccc5[nH]4)c3C[C@H]2CN1C(=O)c1ccccc1` yielded a composite z-score of 1.24.
In the case of `C=C(C(=O)CC[C@@H](OC(=O)c1ccccc1-c1ccccc1C(=O)O)c1ccc(OCCO)cc1)C(C)C` it was 0.977; in that of `COCCOC(=O)N1C(=O)[C@@]2(c3cc(C#CCCO)ccc31)[C@H](C(=O)N1CCN(c3ncccn3)CC1)[C@H]1C(=O)O[C@H](c3ccccc3)[C@H](c3ccccc3)N1[C@@H]2c1ccc(OCCO)cc1`, 1.23.
To `O=C1OC[C@@H](c2ccccc2)n2cc(/C=C/c3ccccc3)cc21` belongs -0.58; to `CCOC(=O)C[C@H]1[C@H](OC(=O)c2cc3ccccc3oc2=O)[C@@H](NC(=O)Cc2ccc(OC)cc2)c2cc(OCCCO)ccc2N1C(=O)Cc1ccc(OC)cc1`, -0.624; to `C=CCN1C(=O)[C@@]2(O[C@@H](CCO)[C@H]([Si](C)(C)c3ccc(OC)cc3)[C@H]2C)c2cc(N3CCCCC3=O)ccc21`, 1.16.
To `COc1ccc(CCNC(=O)[C@@]2(C)c3ccccc3C(=O)N(Cc3ccc(OC(F)(F)F)cc3)[C@H]2c2ccc(CO)cc2)cc1` belongs 1.21; to `COC(=O)[C@@]1(Cc2ccccc2)[C@H]2c3cc(C(=O)N(C)C)n(CCF)c3C[C@H]2CN1C(=O)c1ccccc1`, 0.728; to `COc1ccc(NN2C(C(O)c3ccc(F)cc3)C=CC3C(=O)N(C4CCCCC4)C(=O)C32)cc1` (stereo not given), 1.25.
The compound `COC(=O)[C@@]1(Cc2ccc(F)cc2)[C@H]2c3cc(C(=O)N(C)C)n(Cc4ccsc4Br)c3C[C@H]2CN1C(=O)c1ccccc1` returned a composite z-score of 1.12.
In the case of `COc1ccc(NN2C(C(O)c3ccccc3)C=CC3C(=O)N(C4CCCCC4)C(=O)C32)cc1` (stereo not given) it was 1.26; in that of `C=CC[C@H](OC(=O)Nc1ccc(SC)cc1)c1ccc(O)c(F)c1`, 0.294; in that of `CO[C@H]1O[C@H](CO)[C@@H](OC(=O)CCc2ccccc2)[C@@H]2OC(=O)[C@@H](Cc3ccc4ccccc4c3)C/C=C/C[C@H](Cc3ccc4ccccc4c3)C(=O)O[C@@H]12`, 0.0444.
In the case of `COC(=O)[C@H](Cc1ccccc1)N1CC(C)(OC)O[C@@H](Cc2ccccc2)[C@H]1/C=C/C1CC1` (stereo not given in full) it was 0.145.
`C[C@H]1C2[C@H](Cc3ccccc3)NC(=O)[C@]23C(=O)N[C@@H](Cc2ccccc2)C(=O)N2CCC[C@H]2C(=O)NC/C=C/CC/C=C/C3[C@@H]2O[C@]12C` (stereo not given in full) displayed a composite z-score of 0.965.
To `C=C(C(=O)CC[C@@H](OC(=O)c1ccccc1-c1ccccc1C(=O)O)c1cccc(OCCO)c1)C(C)C` belongs -0.481; to `C=C(CCCC)C(=O)CC[C@H](OC(=O)c1ccccc1-c1ccccc1C(=O)O)c1cccc(OCCO)c1`, -0.298; to `C=C(CCCC)/C(=C/C[C@@H](OC(C)=O)c1cccc(OCCO)c1)c1cc(C(=O)OC)ccc1OC`, 0.0538.
To `CCCCCN1CC=CC23O[C@@H]4/C=C\CCCOC(=O)C4[C@H]2C(=O)N(CCO)[C@@H]3C1=O` (stereo not given in full) belongs 0.87; to `O=C1NC(=O)C2C1C=CC(C(O)C1CCCCC1)N2Nc1ccccn1` (stereo not given), 0.688.
`COC(=O)C1(CC(C)C)C=C2C(=C(C)C(=O)C2C)CN1` (stereo not given) gave a composite z-score of 0.098.
To `Cc1ccc(N2C(=O)c3ccccc3[C@@H](C(=O)NCCN3CCOCC3)[C@@H]2c2ccc(CO)cc2)nc1` belongs -0.818; to `COCCOC(=O)N1C(=O)[C@@]2(c3cc(C#CCNC(N)=O)ccc31)[C@H](c1ccc(O)cc1)N1[C@H](c3ccccc3)[C@H](c3ccccc3)OC(=O)[C@H]1[C@@H]2C(=O)N1CCc2cc(OC)c(OC)cc2C1`, 1.11.
In the case of `O=C(NC1CC1)[C@@H]1c2ccccc2C(=O)N(C2CCCCC2)[C@H]1c1ccc(CO)cc1` it was 1.15; in that of `COc1ccc([Si](C)(C)[C@@H]2[C@@H](CC(=O)N(CCO)Cc3ccccc3)O[C@]3(C(=O)N(Cc4cccc(I)c4)c4ccccc43)[C@H]2C)cc1`, 1.12.

These data come from PubChem BioAssay.
